# AMA1-RON2 inh: disrupts binding of P. falciparum AMA1 to RON2 | 360,000 tested, 0.2% active | Potency, µM (highest dose often 58.2 µM), actives largely listed as inhibitors | AlphaScreen AMA1-biotinylated RON2 peptide binding; note: nearly all actives have a fitted effect of over 45% in size
#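 AMA1 (3D7) with his tag at 25 nM final met compounds first, then biotinylated RON2 peptide at 25 nM; detection used donor plus acceptor beads, 10 µg/mL apiece, read by AlphaScreen after 30 min at room temperature.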
# Sm TGR inh: blocks Schistosoma mansoni thioredoxin glutathione reductase | purified TGR, DTNB reduction, TNB absorbance 405 nm | 360,000 tested, 3% active | Potency, µM (series often up to 114 µM), hits mostly inhibitors | AID 485364 | Q962Y6; note: nearly all actives have a fitted effect of over 60% in size
#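 Kinetic colorimetric format: TGR-catalysed, NADPH-driven DTNB reduction monitored via TNB absorbance. Enzyme dispensed at 20 nM; compound exposure 15 min at room temperature before reaction start.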
# AmpC inh detg: inhibitors of E. coli AmpC beta-lactamase with detergent; Potency, µM (highest dose often 114 µM), most hits filed as inhibitors; AmpC hydrolysis of nitrocefin, absorbance 480 nm, 0.01% Triton; P00811; 370,000 tested, 0.041% active; note: nearly all actives have a fitted effect of over 25% in size
# Target sequence (P00811 whole entry, looked up): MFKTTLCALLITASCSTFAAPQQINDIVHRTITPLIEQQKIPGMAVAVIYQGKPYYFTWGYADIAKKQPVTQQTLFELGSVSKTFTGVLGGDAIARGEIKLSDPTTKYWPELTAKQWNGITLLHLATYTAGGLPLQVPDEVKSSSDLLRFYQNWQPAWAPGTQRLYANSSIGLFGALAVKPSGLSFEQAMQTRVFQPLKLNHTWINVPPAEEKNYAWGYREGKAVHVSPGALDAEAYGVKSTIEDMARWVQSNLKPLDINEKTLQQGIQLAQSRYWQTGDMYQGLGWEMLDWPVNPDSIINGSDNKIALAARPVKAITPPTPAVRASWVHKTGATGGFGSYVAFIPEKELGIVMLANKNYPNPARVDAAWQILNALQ
#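 AmpC (5.3 nM in the dispensed reagent) in 20 mM phosphate pH 7.0 with 0.01% (detergent screen) or 0.0001% Triton X-100 was preincubated with compounds for 15 min at room temperature. Nitrocefin was then added from an 800 uM solution, and hydrolysis was followed at 480 nm.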
# RE007 growth inh: less growth of the S. pombe RE007 Vpr strain. Potency, µM (top dose mostly 92.2 µM), usual class: inhibitors. 360,000 tested, 0.21% active. S. pombe RE007 Vpr strain, BacTiter-Glo ATP luminescence, 24 h; active = well fitted falling curve with a large enough effect; inconclusive = small, poorly fitted or top-dose-only effect; inactive = no such curve, though single readings can be large or run the other way; note: nearly all actives have a fitted effect of over 50% in size
#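 Fission yeast strain RE007, carrying one chromosomally integrated HIV-1 vpr copy, was seeded at OD 0.01 in PMG+AL medium with 23 nL pinned compound. After 24 h at 30 °C and 99% humidity, viability was read by BacTiter-Glo luminescence.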
# AmpC inh no detg: inhibitors of E. coli AmpC beta-lactamase without detergent; P00811; AmpC nitrocefin hydrolysis, absorbance 480 nm, 0.0001% Triton; Potency, µM (top dose mostly 57.1 µM), hits mostly inhibitors; 330,000 tested, 0.52% active; note: nearly all actives have a fitted effect of over 20% in size
#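 AmpC (5.3 nM in the dispensed reagent) in 20 mM phosphate pH 7.0 with 0.01% (detergent screen) or 0.0001% Triton X-100 was preincubated with compounds for 15 min at room temperature. Nitrocefin was then added from an 800 uM solution, and hydrolysis was followed at 480 nm.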
# A number is an active result; 0 = inactive; ? = inconclusive; - = no result shown; ! = a repeat was not active; [ ] = remark or other dose. Shown are actives, neighbours in structure and some others; about 3.2% of the full set was active somewhere. Unless noted, calls come from the whole dose curve; as a rule, active = well fitted curve in the direction sought with a large enough effect; inconclusive = small, poorly fitted or top-dose-only effect, or another doubt; inactive = no such curve, though single readings can be large; an effect the other way counts as inactive or inconclusive.
SMILES,AMA1-RON2 inh,Sm TGR inh,AmpC inh detg,RE007 growth inh,AmpC inh no detg
COC(=O)c1ccc2c(c1)sc(=NC(=O)CCS(=O)(=O)c1ccccc1)n2C,0,32µM,?,0,?
O=C(/C=C/c1ccccc1)N1CCC[C@H]1CO,0,0,0,0,0
COCCCNC(=O)/C=C/c1ccc(Cl)cc1Cl,0,0,0,0,0
O=C(CCS(=O)(=O)c1ccc(Br)cc1)Nc1ccc2c(c1)OCO2,0,40µM,0,0,0
CC1=C(c2ccc(C)c(C)c2)S(=O)(=O)N(Cc2ccc(C(=O)Nc3cc(F)ccc3F)cc2)C1=O,-,0,0,-,-
CCCCS(=O)(=O)/C=C\C=C/S(=O)(=O)CCCC,0,2.2µM,0,8.9µM,0
COC/C=C/C1=CC2=CC(=O)C(C)(OC(=O)c3cnc4ccccc4n3)C(=O)C2=CN1Cc1ccc(OC)cc1 (stereo not given),0,16µM,0,0,0
CN1CCc2c(C#N)c(Cl)nc(Cl)c2C1,0,32µM,0,0,0
CCC1=NN2C(=N)/C(=C/c3ccc(OS(=O)(=O)c4ccccc4)cc3)C(=O)N=C2S1,0,0,0,0,28µM
Cc1c(NS(=O)(=O)c2ccccc2)cc(Cl)c(O)c1C,0,3.5µM,?,0,0
CCOc1ccc(N/C(=C(/C(Cl)=C(Cl)Cl)[N+](=O)[O-])n2cncn2)cc1,-,11µM,?,-,0
O=C(c1ccccc1)C(CCc1ccccn1)CCc1ccccn1,0,-,-,0,-
CCn1c(=O)c2cc(C(=O)Nc3cc(C)c(Cl)cc3OC)sc2c2ccccc21,-,0,0,-,-
CC(C)(C)N1C(=O)c2ccc(C(=O)NCc3ccco3)cc2C1=O,0,25µM,0,0,0
Cc1cc(-c2csc(NC(=O)c3ccc(=O)n(C)n3)n2)c(C)n1CC1CCCO1 (stereo not given),0,35.5µM,0,0,0
COc1ccc(C(=O)NCCn2cc(SCC(=O)Nc3cccc(C)c3)c3ccccc32)cc1,-,0,0,-,-
CC(C)OCc1cc(CN2CCN(c3ccccc3)CC2)c(O)c2ncccc12,-,?,0,-,-
O=C(Nc1ccc(F)cc1F)c1ccc(-n2cccn2)c([N+](=O)[O-])c1,0,44.7µM,0,0,0
Cn1cccc1/C=C1\C(=O)NC(=O)N(Cc2ccccc2)C1=O,0,0,0,0,0
COc1ccc(S(=O)(=O)NCC(c2cccs2)S(=O)(=O)c2ccccc2)cc1OC (stereo not given),-,1µM,0,-,-
COc1cc(NC(=O)CCCN2C(=O)CCn3nc(-c4cn(C)c5ccccc45)cc32)cc(OC)c1,-,0,0,-,-
COc1cc(-c2nc(-c3ccc4c(c3)-c3ccccc3S4(=O)=O)c(-c3ccccc3)[nH]2)cc(OC)c1OC,0,56.2µM,0,0,0
CSc1nnc(N2C(=O)C(O)=C(C(=O)c3ccco3)C2c2cccc(Cl)c2)s1 (stereo not given),0,8.9µM,0,0,0
Clc1ccc2[nH]c3c(c2c1)CCc1cn[nH]c1-3,0,0,0,35µM,0
O=c1c2cc(Br)ccc2[nH]c(=S)n1-c1ccccc1,0,0,0,0,0
SMILES,AMA1-RON2 inh,Sm TGR inh,AmpC inh detg,RE007 growth inh,AmpC inh no detg
O=[N+]([O-])c1ccc(S(=O)(=O)NNC(=S)NCCc2ccccc2)cc1,0,1.8µM,0,0,0
Cc1noc(/C=C/c2ccco2)c1S(=O)(=O)N1CCC(C(=O)N(C)Cc2ccccc2)CC1,0,12.6µM,0,0,0
O=c1c2oc3ccccc3c2n(Cc2ccc(Cl)cc2)c(=O)n1Cc1ccc2c(c1)OCO2,-,0,0,-,-
CCn1c(C)cc(C(=O)CN2C(=O)c3ccccc3S2(=O)=O)c1C,0[11.6 µM],0,0,0,0
CCn1nnc2cc(C(=O)Nc3ccc(C)cc3Br)ccc21,-,?,0,-,-
Cc1ccc(S(=O)(=O)N2CCC(C(=O)Nc3ccccc3N3CCCCC3)CC2)cc1,0,0,32µM,0,0
CCOC(=O)c1ccccc1NC(=O)N1CCC(N2CCN(Cc3ccccc3)C(=O)C2=O)CC1,-,0,0,-,-
C=CC(=O)Nc1cccc(Oc2ccnc3[nH]ccc23)c1,25µM,-,-,0,-
COC(=O)C1CCN(c2csc3ccc(Cl)cc3c2=O)CC1,-,0,0,-,-
Cc1[nH]c2ccccc2c1CCO,0,0,0,0,?
CC(C)(C)C(=O)/C(=C/c1ccc(Cl)cc1)n1cncn1,0,?,0,0,0
CSc1nnc(N2C(=O)C(O)=C(C(=O)c3ccco3)C2c2ccc(F)cc2)s1 (stereo not given),0,50µM,0,0,0
O=C(NC1CCCC1)C(c1ccc(Cl)cc1)N(Cc1ccc(F)cc1)C(=O)CCl (stereo not given),0,7.1µM,0,?,0
CC1(NC(=O)N2CCCCC2)CCS(=O)(=O)C1 (stereo not given),0,0,0,0,0
COC(=O)C1=C(C)N=c2s/c(=C3\C(=O)Nc4ccccc43)c(=O)n2C1c1ccccc1 (stereo not given),-,50.1µM,?,-,0
O=C1NC(=O)N(c2ccccc2)C(=O)/C1=C\c1ccc([N+](=O)[O-])o1,-,8.91µM,0,-,0
COc1ccc(Br)cc1C(=O)Nc1ccc2oc(-c3cccnc3)nc2c1,-,0,0,-,-
CCOC(=O)C1=C(C)N(C[C@@H]2CC[C@@H](Cc3ccc(-c4ccccc4)cc3)O2)C(=O)NC1c1ccc(C(F)(F)F)cc1 (stereo not given in full),0,-,-,0,0
Cc1c(C)n(C)c2ccc(C(=O)NCCc3ccco3)cc12,0,35µM,0,0,0
Cc1ccc(C(=O)NC(=S)NNC(=O)c2ccc([N+](=O)[O-])cc2)cc1,0,0,0,0,0
CCCOc1ccc(C(=O)CCN2CCN(C(=O)OCC)CC2)cc1,0,100µM,?,32µM,0
O=C1OCC2OC(O)C(O)C(O)C2OC(=O)c2cc(O)c(O)c(O)c2-c2c(O)c(O)c3oc(=O)c4c(c(O)c(O)c5oc(=O)c2c3c54)-c2c1cc(O)c(O)c2O (stereo not given),-,15.8µM,0,-,0
COc1ccc(C(=O)N=c2sc3cc(Cl)ccc3n2C)cc1,-,0,0,-,-
CCCCN(CC)CCCNC(=O)Nc1sc2nc3n(c(=O)c2c1C)CCC(C)CC3 (stereo not given),-,0,0,-,-
CCc1ccc(CCC(=O)Nc2nccs2)o1,0,32µM,0,0,0
SMILES,AMA1-RON2 inh,Sm TGR inh,AmpC inh detg,RE007 growth inh,AmpC inh no detg
Cc1cccc(Nc2ncnc3nc[nH]c23)c1,0,0,0,0,0
N#Cc1ccccc1NC(=O)C(=O)NCCc1csc(-c2ccc(F)cc2)n1,-,0,0,-,0
COc1ccc(NC(=O)CC(C)n2nc(C)cc2C)cc1Cl (stereo not given),-,0,0,-,-
O=C(Cn1cc2c(n1)CCCCC2)NCc1ccccc1,0,0,?,0,0
Cc1ccc(-c2cn(-c3cccc(Cl)c3)c(S(=O)(=O)CC(=O)Nc3cccc(C)c3)n2)cc1,-,0,0,-,-
COc1ccc(C(C)=O)cc1COC(=O)C(CO)NS(=O)(=O)c1ccc(Br)cc1 (stereo not given),0,13µM,0,0,0
COC(=O)/C(=C/c1cn(C(C)=O)c2ccccc12)[N+](=O)[O-],0,3.5µM,0,0,0
COc1ccccc1OCc1nnc(SCC(=O)NCc2ccco2)n1Cc1ccco1,0,16µM,?,0,0
